PubChem BioAssay (Tox21)
Records with an inconclusive call do not appear. Unmarked numbers belong to inactive results. Activity calls are given as the source filed them. Calls follow the shape of the dose curve; as a rule, active = well fitted activation curve with a large enough effect in the repeat runs; inconclusive = weak or mixed curves; inactive = no such curve, though single readings can be large or run the other way.

experiment: qHTS assay to identify small molecule agonists of the estrogen related receptor signaling pathway with the pleiotropic PPARgamma coactivator (PGC) (AID 1224823); settings: ERR/PGC reporter cell line, luciferase agonist mode; series mostly up to 46.1 µM; activation: at the top concentration
Procedure, shortened: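 Luminescence readout (One-Glo, 30 min RT) from PGC/ERR cell line treated 18 h at 37 C with pin-tool-delivered DMSO compound solutions; cells plated 6 h before dosing. Quantitative HTS format.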
% is scaled to controls: 0 for no effect and ±100 for the full control effect; potency is read from the fitted curve at half-maximal effect.

| SMILES | activation [%] | Potency |
| --- | --- | --- |
| O=C1NC(c2cccc([N+](=O)[O-])c2)=CCN1c1ccccc1O | 2.65 |  |
| Clc1ccc(N2CCN(Cc3c[nH]c4ncccc34)CC2)cc1 | 6.51 |  |
| O=c1[nH]c(=S)[nH]c(-c2ccccc2)c1Cc1c(O)ccc2ccccc12 | -8.5 |  |
| c1ccc2c(c1)CC(N1CCN(c3cccc4c3OCCO4)CC1)C2 | -6.53 |  |
| CN(C)C(=O)[C@H](O)[C@H](Cc1ccccc1)NC(=O)c1cc2cc(Cl)ccc2[nH]1 | 1.83 |  |
| COc1cc2nc(N3CCCN(C)CC3)nc(NC3CCN(Cc4ccccc4)CC3)c2cc1OC | -28.9 |  |
| COc1ccc(NC(=O)c2ccc(-c3ccc(-c4noc(C)n4)cc3C)cc2)cc1N1CCN(C)CC1 | 7.05 |  |
| CN1CCC2(CCN3CCc4c(oc5ccccc45)C3C2)N(C)C1=O (configuration not stated) | -3.52 |  |
| CC(/C=C/c1cccc(Oc2ccc(F)cc2)c1)N(O)C(N)=O (configuration not stated) | 10.9 |  |
| C=C1C(=O)O[C@@H]2[C@H]3O[C@]3(C)CCC=C(C)CC[C@@H]12 | -30.4 |  |
| O=C(Nc1ccncc1)c1cc([N+](=O)[O-])ccc1Cl | -3.35 |  |
| Cn1c(=O)c2[nH]c(C3CCCC3)nc2n(C)c1=O | -1.33 |  |
| CC(C)(C)[C@]1(O)CCN2C[C@H]3c4ccccc4CCc4cccc(c43)[C@@H]2C1 |  | inactive |
| CC(C)C[C@H](NC(=O)[C@@H](O)[C@H](N)Cc1ccccc1)C(=O)O | -15.4 |  |
| CC#CCOC(=O)c1c(C)nc2sc3c(c2c1N)CCC(O)C3 (configuration not stated) | -7.75 |  |
| COc1ccc(CCn2nnnc2C2(c3ccc(C)cc3)CC2)cc1 | 4.33 |  |
| c1ccc(CN2CCC3(CCCc4ccccc43)CC2)cc1 | -7.28 |  |
| C=CCN1CCc2c(cc(O)c(O)c2Cl)C(c2ccccc2)C1 (configuration not stated) | -6.07 |  |
| O=c1ccc2ccc(O)c(O)c2o1 | 11.4 |  |

| SMILES | activation [%] | Potency |
| --- | --- | --- |
| O=C1NC(=O)/C(=C/c2ccc3nccnc3c2)S1 | -15.5 |  |
| Cc1nn(-c2ccccc2)c(C)c1/C=N/N1CCN(Cc2ccccc2)CC1 | -6.1 |  |
| Oc1cc2c(cc1O)CN(C(=S)NCCc1ccc(Cl)cc1)CCC2 | 23.1 |  |
| O=C(Nc1nc2ccccc2n1CCN1CCOCC1)c1cccc([N+](=O)[O-])c1 | -5.48 |  |
| O=C1Nc2ccc(I)cc2/C1=C/c1cc(Br)c(O)c(Br)c1 | -6.54 |  |
| OC[C@H]1O[C@@H](n2cnc3cncnc32)[C@H](O)[C@@H]1O | -21.7 |  |
| OCc1ccc(-c2nn(Cc3ccccc3)c3ccccc23)o1 | 9.61 |  |
| CC(C)(CO)Cc1cc(C(C)(C)C)c(O)c(C(C)(C)C)c1 | -3.69 |  |
| S=C(S)N1CCCC1 | -17.1 |  |
| C[C@H](Cc1ccc(O)c(O)c1)[C@@H](C)Cc1ccc(O)c(O)c1 | -7.03 |  |
| COC(=O)C1=C(C)NC(C)=C(C(=O)OC)C1c1cccc(NC(=O)NCCCN2CCC(c3cccc(OC)c3)CC2)c1 | -27.7 |  |
| COC(=O)[C@H](NC(=O)c1cc(-c2ccccc2)nc2ccccc12)c1ccccc1 | -7.58 |  |
| CN(C)S(=O)(=O)c1ccc2c(c1)/C(=C/c1cc3c([nH]1)CCCC3)C(=O)N2 |  | 23.7 µM (active) |
| COc1ccccc1N1CCN(CCN2C(=O)CC3(CCCC3)CC2=O)CC1 | -8.33 |  |
| COc1cc2c(cc1O)CC[C@@H]1[C@@H]2CC[C@]2(C)[C@@H](O)CC[C@@H]12 | 12.9 |  |
| Nc1nc(SCc2ccc([N+](=O)[O-])cc2)c2ncn([C@@H]3O[C@H](CO)C(O)[C@H]3O)c2n1 (some centres not stated) | 0.452 |  |
| O=c1[nH]c2cc(C(F)(F)F)ccc2n1-c1cc(C(F)(F)F)ccc1O | -5.94 |  |
| Nc1nc(Cl)nc2c1ncn2[C@@H]1O[C@H](COP(=O)(O)OP(=O)(O)OP(=O)(O)O)C(O)[C@H]1O (some centres not stated) |  | 1.33 µM (active) |
